Glyco luc inh: increase of ERlucT glycosylation luciferase signal, primary screen, N-linked glycosylation inhibitor project, D54 ERlucT cells, luminescence, set 2; reporter increase, % at 12.5 µM; D54 ERlucT glycosylation luciferase reporter, 24 h; percent of 100 nM tunicamycin response; 360,000 tested, 0.23% active;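 active = mean luciferase reporter signal, scaled so untreated is 0 and the glycosylation-blocking control 100, at or above a set limit in every replicate; inconclusive = mean reaches the limit but not every replicate does; inactive = mean below the limit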;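 also: luciferase carries N-glycosylation sites so blocking glycosylation raises the light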
esBAF inh: Bmi1 luciferase reporter increase in mESCs, primary screen, esBAF inhibitor project, mouse ES cells, Bmi1 luciferase knock-in, single point; 24 h; 100% = twice the neutral-well signal; AID 602393, 2012; 350,000 tested, 2% active; reporter increase, % at 12.5 µM; in the data active = activation above about 40%; inconclusive = no clear call, values can overlap the other calls;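 also: a rise in the Bmi1 reporter signal indicates esBAF inhibition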
Vif imaging: HIV Vif self-association inhibitors, primary screen, imaging, HEK293T, single point; HEK293T cells, Vif self-association by quenched fluorescence, 24 h; inhibition, % at 7.49 µM; 340,000 tested, 0.35% active; AID 602346, 2012; in the data active = inhibition above about 50%, passing the limit was not always enough; inconclusive = no clear call, values can overlap the other calls; inactive = below about 31%
PvdQ acylase: P. aeruginosa PvdQ acylase inhibitors, primary screen, biochemical, fluorescence, plate reader and imaging, single point | PvdQ acylase [Pseudomonas aeruginosa LESB58] | purified PvdQ acylase | inhibition, % at 10 µM | 340,000 tested, 0.063% active; in the data active = inhibition above about 30%, passing the limit was not always enough; inconclusive = no clear call, values can overlap the other calls
Wnt act: Wnt/beta-catenin pathway activators, primary screen, cell-based, plate reader, single point | Wnt/beta-catenin reporter cell assay, activator | activation, % at 9.35 µM | 300,000 tested, 1.2% active; in the data active = activation above about 30%, passing the limit was not always enough; inconclusive = no clear call, values can overlap the other calls
MITF TRPM1 HTS: activators of MITF-driven TRPM1 promoter reporter, primary screen, cell-based, SK-MEL-5, luciferase, single point | AID 588334, 2011 | activation, % at 12.5 µM | SK-MEL-5 TRPM1-promoter luciferase, 24 h; % of positive control, neutral wells = 0 | 300,000 tested, 0.75% active;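 active = mean activation of at least 80% with every replicate also reaching 80%; inconclusive = mean reaches 80% but some replicate falls short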
Of the large screens only hits and unclear results are named; the others gave an inactive call. Sampled rows, rich in hits. Any-hit rate of the full collection: about 2.9%.

Oc1ccc(-c2nnc(-c3ccc(O)cc3)nn2)cc1	Wnt act 77 (no result: MITF TRPM1 HTS)
Nc1c(C(=O)c2ccc(Cl)cc2)sc2nc3c(cc12)CCC3	MITF TRPM1 HTS 152 (no result: esBAF inh)
CN(C)C(=O)c1cc2c(c(-c3cccc(-c4ccc(F)cc4)c3)n1)[C@H](CCO)N([S@@](=O)C(C)(C)C)C2	none (no result: Glyco luc inh, Vif imaging, PvdQ acylase, Wnt act, MITF TRPM1 HTS)
CN1CCN(C(=O)c2cc3ccccc3oc2=O)CC1	none (no result: Vif imaging)
COc1ccc(C(=O)COC(=O)c2ccccc2O)c(OC)c1	esBAF inh 76, Wnt act 50
C[C@@H]1CN([C@@H](C)CO)C(=O)c2cccc(NC(=O)Nc3ccc4c(c3)OCO4)c2O[C@@H]1CN(C)C	none (no result: Glyco luc inh, Vif imaging, PvdQ acylase, Wnt act, MITF TRPM1 HTS)
COc1ccc(CCN2CC(C(=O)NCCc3ccccc3C(F)(F)F)CCC2=O)cc1 (stereo unspecified)	esBAF inh 49
Cc1cccc(-n2ncc3c(N4CCCC4)ncnc32)c1	none
COc1ccccc1CN1[C@H](C(=O)NCCc2ccncc2)[C@@H](CO)[C@@H]2Cn3c(cccc3=O)[C@@H]21	none (no result: Glyco luc inh, Vif imaging, PvdQ acylase, Wnt act, MITF TRPM1 HTS)
CO[C@H]1CN(C)C(=O)c2cc(NC(=O)NC(C)C)ccc2OC[C@@H](C)N(CCC(F)(F)F)C[C@@H]1C	none (no result: Glyco luc inh, Vif imaging, PvdQ acylase, Wnt act, MITF TRPM1 HTS)
COCC(=O)Nc1ccc2c(c1)OC[C@H](C)N(Cc1cc(F)ccc1F)C[C@@H](C)[C@H](OC)CN(C)C2=O	none (no result: Glyco luc inh, Vif imaging, PvdQ acylase, Wnt act, MITF TRPM1 HTS)
Cc1ncsc1C(=O)Nc1nc2c(s1)CC(C)CC2 (stereo unspecified)	Wnt act 32
Cc1ccc(C(=O)Nc2cccc(-c3ccc(N4CCOCC4)nn3)c2)cc1[N+](=O)[O-]	esBAF inh 41, Wnt act 33, MITF TRPM1 HTS 103
CCc1noc(C)c1C(=O)NCCc1ccccc1	Wnt act 34 (no result: esBAF inh)
O=C(c1ccc(F)c(F)c1)N1CCCc2ccccc21	none
CCCn1nnnc1SCC(=O)N1CCCCC1	Vif imaging 57
NC(=O)c1ccc(NC(=O)C#Cc2ccccc2)cc1	Wnt act 41
COc1ccc2c(c1)C(=O)N1[C@H]3c4cc(Cl)ccc4OC[C@@H]3[C@H](c3ccccc3)[C@]1(C)C(=O)N2	Glyco luc inh 38
C[C@@H]1CN([C@@H](C)CO)C(=O)c2cc(NC(=O)CCC(F)(F)F)ccc2O[C@@H](C)CCCCO[C@@H]1CN(C)Cc1ccccc1	none (no result: Glyco luc inh, Vif imaging, PvdQ acylase, Wnt act, MITF TRPM1 HTS)
COCC(=O)N1C[C@@H](C)[C@H](OC)CN(C)C(=O)c2ccc(NC(=O)c3ccccc3)cc2OC[C@H]1C	none (no result: Glyco luc inh, Vif imaging, PvdQ acylase, Wnt act, MITF TRPM1 HTS)
COc1ccc(C(=O)CC(SCC(NC(C)=O)C(=O)O)c2ccc(Cl)cc2)cc1OC (stereo unspecified)	Glyco luc inh 33.2
CC(=O)Nc1cccc(-c2nc3ccccc3o2)c1	none (no result: MITF TRPM1 HTS)
Cc1c(C)n(CCc2ccccc2)c2ncnc(NCCO)c12	esBAF inh 76, MITF TRPM1 HTS 138
COc1ccc(CNC(=O)COc2ccc(C)nc2[N+](=O)[O-])cc1	none (no result: esBAF inh)
CC(C)NC(=O)N(C)C[C@H]1Oc2ccc(NC(=O)Nc3cccc4ccccc34)cc2C(=O)N([C@@H](C)CO)C[C@@H]1C	none (no result: Glyco luc inh, Vif imaging, PvdQ acylase, Wnt act, MITF TRPM1 HTS)
CC1=NN(C(N)=S)C(=O)C1N=Nc1ccc(S(N)(=O)=O)cc1 (stereo unspecified)	none
COc1ccc(-c2ccc([C@@H]3[C@@H](C#N)N[C@@H]3CO)cc2)cc1	none (no result: Glyco luc inh, Vif imaging, PvdQ acylase, Wnt act, MITF TRPM1 HTS)
O=C(NCCc1ccc(F)cc1)NC12CC3CC(CC(C3)C1)C2	esBAF inh 72, Wnt act 52
CCOC(=O)c1c(NC(C)=O)sc2c(OCC(O)CN(CC)CC)c(Br)ccc12 (stereo unspecified)	none
Oc1ccc(-c2cc(-c3ccc(O)cc3)nc(-c3ccccc3)n2)cc1	none
Cc1ccc(Cl)cc1-c1cc(C(=O)NCc2ccc(C(F)(F)F)cc2)[nH]n1	none (no result: PvdQ acylase, MITF TRPM1 HTS)
CC(/C=N/NC(=O)c1cccc(F)c1)=C\c1ccccc1	Wnt act 40
O=C(CCc1nnc(-c2ccc(-c3ccccc3)cc2)o1)N1CCCCC1	none (no result: esBAF inh)
C[C@@H]1CN([C@@H](C)CO)C(=O)c2cc(NC(=O)c3ccccc3)ccc2O[C@@H](C)CCCCO[C@H]1CN(C)Cc1ccccc1	none (no result: Glyco luc inh, Vif imaging, PvdQ acylase, Wnt act, MITF TRPM1 HTS)
CC1CCc2nc(NC(=O)C3CC3)sc2C1 (stereo unspecified)	none (no result: esBAF inh, Wnt act)
